Shown are actives, neighbours in structure and some others; about 19% of the full set was active somewhere.
HT1080 IDH1KD tx: toxicity to HT-1080 IDH1 knockdown cells (counter line); HT-1080 IDH1 knockdown viability, ATP luminescence, 48 h; Potency, µM (highest dose often 46.1 µM), for inactives: at the highest dose activity, negative = toxicity, actives largely listed as cytotoxic; hit rate 2% among 360,000; AID 686971;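 note: potency is the fitted concentration of half-maximal effect; 0% = DMSO wells and -100% = cell-free medium wells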
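Using the IDH1-knockdown HT-1080 line run in the same batch and compound series as the NT line, viability after 48 h at 37 °C was determined by CellTiter-Glo luminescence and expressed as % activity.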
DT40 TDP1 CPT: growth inhibition of DT40 Tdp1-/-;hTDP1 cells with camptothecin (screen for TDP1 inhibitors); chicken DT40 Tdp1-/-;hTDP1 cells + 20 nM CPT, ATP luminescence, 48 h; Potency, µM (doses to about 46.2 µM), for the others: top-dose activity change, negative = growth inhibition, usual class: inhibitors; hit rate 12% among 420,000; AID 686979; note: potency is the fitted concentration of half-maximal effect; nearly all actives have a fitted effect of over 55% in size
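Chicken DT40 Tdp1-/- cells stably complemented with human TDP1 were seeded at 400 cells/well in medium containing 20 nM camptothecin, exposed to pin-transferred compounds, and grown at 37 °C for at least 48 hr. Viability was read as ATP luminescence.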
IL1B secr inh: inhibitors of inflammasome signaling (IL-1 beta secretion); THP-1 LPS/ATP IL-1B secretion, AlphaLISA, 16 h; stronger effect = lower value; hit rate 4.7% among 360,000; AID 743279; activity change, % at 57.5 µM; in the data active = activity change below about -50%; inconclusive = mostly about -30% to -49%
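Secreted IL-1B measured by AlphaLISA bead assay after 16 h compound exposure of THP-1 cells; compounds (final up to 57.5 uM) added 1 h before LPS (250 ng/mL) and ATP (1.25 mM) stimulation; lower signal means less secretion.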
HT1080NT lethal: kills 2HG-producing HT-1080-NT fibrosarcoma cells. HT-1080-NT fibrosarcoma viability, CellTiter-Glo ATP luminescence, 48 h. Potency, µM (series often up to 46.1 µM), for inactives: at the top dose activity, negative = less viability, actives largely listed as cytotoxic. hit rate 1.6% among 360,000;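 note: NT is the 2HG producing partner of a matched IDH1 knockdown line; potency is the fitted concentration of half-maximal effect; 0% = DMSO-treated cells and -100% = media-only wells without cells; nearly all actives have a fitted effect of over 55% in size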
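Read-out is CellTiter-Glo luminescence after 10 minutes at room temperature, following 48 hours' compound treatment of HT-1080-NT cells (750 cells/well, RPMI, 5% FBS, 37 degrees C).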
TDP1 cell noCPT: qHTS for Inhibitors of human tyrosyl-DNA phosphodiesterase 1 (TDP1): qHTS in cells in absence of CPT; DT40 Tdp1-/- hTDP1 cells, no CPT, ATP luminescence, 48 h; Potency, µM (titrated, usually from 46.2 µM), for inactives: at the top dose activity change, negative = growth inhibition, actives largely listed as inhibitors; hit rate 15% among 420,000; AID 686978, 2013; note: potency is the fitted concentration of half-maximal effect; nearly all actives have a fitted effect of over 55% in size
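Compound effects on proliferation are scored in DT40 Tdp1-/-;hTDP1 cells in the absence of CPT. ATP levels (CellTiter-Glo luminescence) are recorded after a ≥48 hr, 37 °C incubation.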
The depositor's hits bear a star; i = inactive; ? = inconclusive; / = no result given; [ ] = another dose, or the depositor's remark. Unless noted, calls come from the whole dose curve; as a rule, active = well fitted curve in the direction sought with a large enough effect; inconclusive = small, poorly fitted or top-dose-only effect, or another doubt; inactive = no such curve, though single readings can be large; an effect the other way counts as inactive or inconclusive. Unless noted, % is set by controls: 0 for no effect and ±100 for the full control effect.

SMILES	HT1080 IDH1KD tx	DT40 TDP1 CPT	IL1B secr inh	HT1080NT lethal	TDP1 cell noCPT
CCc1nnc2c3ccccc3nc(Nc3ccc(C(C)=O)cc3)n12	/	?	/	/	7.31µM*
O=C(NCCCN1CCOCC1)c1cccc(NS(=O)(=O)c2ccc(Br)cc2)c1	7.4%	-2.7%	7.3	-1.8%	7.9%
Nc1ccc(N(c2ccccc2)c2ccc(N)cc2)cc1	20.6µM*	16.4µM*	16.7	16.4µM*	13µM*
COC(=O)[C@]12CCCCC=C1N(Cc1ccco1)C(=O)[C@H](CC(=O)NCc1cccc(C(F)(F)F)c1)C2	-11.2%	?	-14.6	-4.9%	?
Cc1ccc(N=Cc2c(O)c3ccccc3oc2=O)cc1F	2.3%	5.1%	21.7	2.6%	15.9%
CCCCN(C(=O)CSc1ncnc2sccc12)c1c(N)n(Cc2ccccc2)c(=O)[nH]c1=O	0.4%	-0.8%	-14.2	-11.2%	-14.6%
C/C(=N\Nc1ccc(S(=O)(=O)Nc2ccc(Cl)cc2)cc1[N+](=O)[O-])c1ccc(N2CCOCC2)cc1	-4.3%	?	-6.6	-0.5%	?
O=[N+]([O-])c1cc(CN2CCOCC2)c2cccnc2c1O	?	?	16.2	-10.7%	?
FC(F)(F)c1ccc(N=Cc2sc(N3CCOCC3)nc2-c2ccccc2)cc1	13.0%	-2.9%	-17.7	0.4%	-26.1%
Cc1nnc(NC(=O)CN2CCN(Cc3ccccc3)CC2)s1	-9.2%	-18.8%	24.2	-10.7%	?
Cc1cc(C)c(S(=O)(=O)N2CCC(N3CCN(Cc4ccc(F)cc4)C(=O)C3=O)CC2)c(C)c1	/	?	/	/	-23.4%
CCOC(=O)N1CCN(C(=O)C(NC(=O)c2ccc(C(C)(C)C)cc2)C(C)C)CC1 (stereo not drawn)	-8.3%	8.2µM*	0.0	-2.8%	2.31µM*
CC(=O)c1cccc(NC(=O)c2sc(Cl)nc2C)c1	7.0%	-1.8%	-53.6*	10.6%	-10.0%
CCN1/C(=C/c2ccc3cc(C)ccc3[n+]2CC)Sc2cc(C)ccc21	23.1µM*	0.291µM*	-106.7*	16.4µM*	0.013µM*
CCCc1cc(=O)[nH]c2nnc(SCC(=O)NC3CCCC3)n12	14.7%	-1.8%	6.5	17.8%	11.3%
COc1ccc(N2CCN(S(=O)(=O)CC34CCC(CC3=O)C4(C)C)CC2)cc1 (stereo not drawn)	0.4%	-28.4%	0.0	-9.1%	2.8%
O=c1ccc(S(=O)(=O)N2CCCC2)cn1Cc1ccc(Cl)cc1Cl	-3.2%	20.6µM*	-4.5	-8.0%	11.6µM*
CCc1ccccc1NNC(=O)c1sccc1Cl	-14.5%	?	/	5.8%	?
CCc1cc2cc(C)ccc2nc1SCC(=O)N1CC(=O)Nc2ccccc21	?	?	-74.4*	?	?
COc1ccc(-c2cc(=O)oc3c(C)c(OC(C)C(=O)NCc4ccccn4)ccc23)cc1 (stereo not drawn)	8.4%	?	-8.7	6.1%	25.9µM*
CC(OC(=O)CSc1ccc([N+](=O)[O-])cc1)C(=O)NCc1ccccc1 (stereo not drawn)	?	20.6µM*	-21.6	?	16.4µM*
Brc1ccc(N=NNc2ccccc2)cc1	-12.9%	-23.9%	11.2	-24.3%	-28.6%
CC1CCCC(C)N1C(=O)Cn1cc(C#N)c2ccccc21 (stereo not drawn)	1.0%	-4.8%	34.0	1.1%	-18.5%
Cc1cc(C)nc(-n2nc(C)c3c2NC(=O)CC3c2cc(F)ccc2F)n1 (stereo not drawn)	/	?	/	/	23.1µM*
COc1ccc(NC(=O)CC2C(=O)N(c3ccc(Cl)cc3)C(=S)N2CCc2ccccn2)cc1 (stereo not drawn)	-2.5%	25.9µM*	-11.7	-17.7%	?
SMILES	HT1080 IDH1KD tx	DT40 TDP1 CPT	IL1B secr inh	HT1080NT lethal	TDP1 cell noCPT
O=c1c2oc3ccccc3c2n(Cc2ccccc2Cl)c(=O)n1Cc1ccco1	/	16.1%	/	/	21.8%
CCOC(=O)c1nc(Nc2ccccc2CC)c2ccccc2n1	-6.5%	?	-2.3	-2.6%	18.4µM*
CCN1C(=O)C(CC(=O)Nc2ccc(OC)cc2)N(CCc2ccccc2)C1=S (stereo not drawn)	?	4.5%	-75.7*	?	-20.4%
Cc1cccc(-c2nc3c(c(SCC(=O)N4CCOCC4)n2)Cc2c(CO)cnc(C)c2O3)c1	?	?	?	?	3.66µM*
Cc1sc(NC(=O)C2CSC3(C)CCC(=O)N23)nc1-c1ccc(F)cc1 (stereo not drawn)	-18.7%	14.6µM*	0.0	-11.0%	18.4µM*
Cc1ccc(-n2nc3c(N4CCC(C(=O)NCCc5cccs5)CC4)nnc(C)c3c2C)cc1	16.4µM*	25.9µM*	-3.5	?	29.1µM*
CCOC(=O)c1ccc(NCc2nc3ccccc3[nH]2)cc1	-21.0%	16.4µM*	12.8	-16.3%	16.4µM*
CC(=O)NC(c1ccc(Cl)cc1)c1ccc2cccnc2c1O (stereo not drawn)	?	4.11µM*	83.2	?	2.59µM*
CCN(CC)c1ccc(S(=O)(=O)N2CCOCC2)cc1NC(=O)COC(=O)/C=C/c1ccc(O)c(OC)c1	-7.0%	?	-0.7	2.3%	20.6µM*
CS(=O)(=O)NCCc1csc2nc(-c3ccccc3)nn12	/	-3.7%	/	/	0.5%
CCOC(=O)[C@]12CCCC=C1N(Cc1cccc3ccccc13)C(=O)[C@H](CC(=O)NCc1cccc(C(F)(F)F)c1)C2	-22.9%	?	-4.8	?	?
Cc1ccc2c(c1)nnn2C1CCN(S(=O)(=O)c2ccc3ccccc3c2)CC1	?	?	-9.1	?	?
Oc1ccc(-c2onc(C(F)(F)F)c2-c2cscn2)c(O)c1	-0.4%	?	10.4	6.4%	20.6µM*
O=C(NCc1ccccn1)C(=O)N/N=C/c1ccc2c(c1)OCO2	?	-10.1%	0.0	-11.8%	-2.4%
CC(=O)c1ccc(-c2ccc(C(=O)NC3CC(C)(C)NC(C)(C)C3)o2)cc1	1.4%	23.4%	-55.6*	2.4%	?
COc1ccc(NC(=O)CN2CCCN(S(=O)(=O)c3ccc(Br)cc3)CC2)c(OC)c1	/	?	/	/	23.1µM*
O=C(Nc1ccccc1)N(O)c1ccc(Cl)cc1	9.5%	18.4µM*	9.8	6.5%	29.1µM*
CCCCCC(=O)N1C[C@H](n2cc(-c3ccc(F)cc3)nn2)[C@@H](O)C[C@@H]1c1ccc(Cl)cc1	?	?	?	16.4µM*	25.9µM*
CCCCc1ccc(NC(=O)c2cc3c(=O)n4ccccc4nc3s2)cc1	/	-19.2%	/	/	-14.1%
COc1ccc(OC(C)C(=O)N2CCc3ccccc3C2)cc1 (stereo not drawn)	-20.4%	?	34.6	-18.9%	20.6µM*
CCCCCC1=CCC/C1=N\NC(=O)c1ccc2c(c1)OCO2	-19.6%	3.5%	5.3	-20.1%	?
CCC(C)c1ccc(NC(=S)NC(C)C2CCCO2)cc1 (stereo not drawn)	-6.3%	-17.5%	15.7	-0.2%	25.9µM*
